For some of these results: Results with a measured potency or affinity are listed apart.
How the values were obtained:
Parameters in all cases: scale not given: direction of the effect not stated beside the values
[1] = biological target: Protein translocase subunit SecA (Escherichia coli (strain K12)) (UniProt P10408); assay: Assay to Identify E. coli SecA ATPase Inhibitors; format: functional; conditions: 30 µM
[2] = biological target: T1, Ubiquitin-activating enzyme e1, putative (Leishmania donovani (strain BPK282A1)) (UniProt E9BSI1); assay: Leishmania donovani Ubiquitin Activating Enzyme (LdE1); format: functional; conditions: 30 µM
T1 sequence (whole entry): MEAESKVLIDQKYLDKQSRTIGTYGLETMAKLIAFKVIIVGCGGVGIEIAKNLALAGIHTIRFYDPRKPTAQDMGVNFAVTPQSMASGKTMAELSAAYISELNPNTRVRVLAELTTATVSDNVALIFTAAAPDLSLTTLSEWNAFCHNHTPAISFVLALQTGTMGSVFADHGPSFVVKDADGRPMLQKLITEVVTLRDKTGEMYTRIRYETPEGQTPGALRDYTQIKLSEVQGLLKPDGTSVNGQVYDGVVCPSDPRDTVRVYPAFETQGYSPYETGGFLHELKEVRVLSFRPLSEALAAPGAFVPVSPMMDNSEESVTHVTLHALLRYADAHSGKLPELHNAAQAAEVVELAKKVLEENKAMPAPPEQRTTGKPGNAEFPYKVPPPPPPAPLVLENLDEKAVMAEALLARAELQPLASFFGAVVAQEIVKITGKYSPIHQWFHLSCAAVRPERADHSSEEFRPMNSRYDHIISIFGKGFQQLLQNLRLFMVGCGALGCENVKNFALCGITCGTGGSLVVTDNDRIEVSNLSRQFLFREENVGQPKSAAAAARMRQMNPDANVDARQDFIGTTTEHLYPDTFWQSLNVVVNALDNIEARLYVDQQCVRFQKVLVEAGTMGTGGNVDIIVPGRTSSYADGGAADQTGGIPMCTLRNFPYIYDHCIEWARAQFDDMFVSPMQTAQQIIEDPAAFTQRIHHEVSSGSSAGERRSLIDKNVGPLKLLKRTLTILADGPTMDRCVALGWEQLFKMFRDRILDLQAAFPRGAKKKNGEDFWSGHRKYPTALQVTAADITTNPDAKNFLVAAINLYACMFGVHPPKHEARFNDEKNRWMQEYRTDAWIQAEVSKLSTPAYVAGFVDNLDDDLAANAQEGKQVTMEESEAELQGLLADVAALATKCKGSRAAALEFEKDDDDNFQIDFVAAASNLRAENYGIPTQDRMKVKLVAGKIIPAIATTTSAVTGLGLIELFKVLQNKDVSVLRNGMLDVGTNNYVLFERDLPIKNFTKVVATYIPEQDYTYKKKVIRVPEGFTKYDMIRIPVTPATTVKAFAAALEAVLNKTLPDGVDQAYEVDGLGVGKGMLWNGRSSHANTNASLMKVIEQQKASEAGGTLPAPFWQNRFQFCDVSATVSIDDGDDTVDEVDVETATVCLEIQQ

[3] = biological target: AMP-activated protein kinase, AMPK (Homo sapiens) (UniProt P54646+O43741+P54619+Q9UGJ0+Q9Y478+Q13131+Q9UGI9); assay: AMP-dependent Kinase enzyme assay. An in vitro enzyme assay that detects ADP turnover that is directly proportional to AMPK activity. This uses naive AMPK that is activated during the assay with MK-8722; format: functional; conditions: 30 µM
[4] = biological target: Sialic acid-binding Ig-like lectin 9 (Homo sapiens) (UniProt Q9Y336); assay: Hs-Siglec9 ALPHAscreen SOP 20170721; conditions: 10 µM
[5] = system: Trypanosoma cruzi; assay: Trypanosoma cruzi phosphomannomutase and mannose-1-phosphate guanylyltransferase assay; format: functional; conditions: 10 µM
[6] = biological target: T2, Arginase-2, mitochondrial (Homo sapiens) (UniProt P78540); assay: in vitro enzyme assay to detect the production of urea directly proportional to the activity of Arginase II; format: functional; conditions: 33.3 µM; note: in the data most compounds retested in dose-response had high values
T2 sequence (whole entry): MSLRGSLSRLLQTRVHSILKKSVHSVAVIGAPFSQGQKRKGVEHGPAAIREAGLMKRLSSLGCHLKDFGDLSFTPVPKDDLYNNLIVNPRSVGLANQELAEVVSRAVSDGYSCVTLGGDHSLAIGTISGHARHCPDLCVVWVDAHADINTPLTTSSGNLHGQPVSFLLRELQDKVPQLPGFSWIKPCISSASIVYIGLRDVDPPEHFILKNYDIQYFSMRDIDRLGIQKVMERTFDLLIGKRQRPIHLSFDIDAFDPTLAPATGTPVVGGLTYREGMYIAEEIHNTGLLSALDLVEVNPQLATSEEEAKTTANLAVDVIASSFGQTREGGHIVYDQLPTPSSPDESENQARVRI

[7] = biological target: T3, Proteasome subunit beta (Trypanosoma cruzi) (UniProt O96673); assay: Trypanosoma cruzi proteasome chymotrypsin-like activity (TcProtChymo) assay.; note: in the data most compounds retested in dose-response had high values; format: functional; conditions: 9.37 µM
T3 sequence (whole entry): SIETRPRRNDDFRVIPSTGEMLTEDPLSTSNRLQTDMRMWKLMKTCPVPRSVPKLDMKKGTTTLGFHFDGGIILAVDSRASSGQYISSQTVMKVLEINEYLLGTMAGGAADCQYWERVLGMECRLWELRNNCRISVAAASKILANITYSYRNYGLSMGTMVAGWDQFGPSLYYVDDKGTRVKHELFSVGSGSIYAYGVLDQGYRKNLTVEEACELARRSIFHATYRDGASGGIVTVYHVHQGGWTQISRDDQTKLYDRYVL

[8] = species: Homo sapiens; assay: To identify inhibition of the IFN signalling (Jak-Stat) pathway via expression of an eGFP reporter gene under the control of an IFN-stimulated response element (ISRE) containing MxA promoter.; format: functional; conditions: 30 µM
[9] = biological target: T4, Tyrosyl-tRNA synthetase, putative (Trypanosoma cruzi (strain CL Brener)) (UniProt Q4DSP6); assay: Trypanosoma cruzi tyrosyl tRNA synthetase (TcYRS) _High Tyrosine SOP; format: functional; conditions: 30 µM; note: in the data most compounds retested in dose-response had high values
T4 sequence (whole entry): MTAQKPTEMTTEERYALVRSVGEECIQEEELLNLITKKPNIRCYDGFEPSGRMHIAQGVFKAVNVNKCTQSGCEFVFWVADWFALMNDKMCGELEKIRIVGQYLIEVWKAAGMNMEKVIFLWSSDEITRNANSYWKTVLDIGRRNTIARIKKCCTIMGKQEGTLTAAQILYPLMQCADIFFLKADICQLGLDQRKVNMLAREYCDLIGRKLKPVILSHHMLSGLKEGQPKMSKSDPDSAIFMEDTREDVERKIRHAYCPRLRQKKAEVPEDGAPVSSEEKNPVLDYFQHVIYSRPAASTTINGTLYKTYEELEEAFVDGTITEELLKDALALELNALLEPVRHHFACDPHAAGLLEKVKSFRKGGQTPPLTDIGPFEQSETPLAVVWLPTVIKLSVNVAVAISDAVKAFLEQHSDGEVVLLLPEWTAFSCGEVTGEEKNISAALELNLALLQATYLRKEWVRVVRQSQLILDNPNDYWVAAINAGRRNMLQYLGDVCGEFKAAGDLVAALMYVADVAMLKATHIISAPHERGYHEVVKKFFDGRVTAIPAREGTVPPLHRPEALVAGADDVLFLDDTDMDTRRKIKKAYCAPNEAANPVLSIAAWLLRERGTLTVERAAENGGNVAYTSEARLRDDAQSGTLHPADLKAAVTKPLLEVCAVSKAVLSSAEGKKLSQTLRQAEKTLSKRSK

[10] = biological target: T4, Tyrosyl-tRNA synthetase, putative (Trypanosoma cruzi (strain CL Brener)); assay: Trypanosoma cruzi tyrosyl tRNA synthetase (TcYRS) SOP; format: functional; conditions: 30 µM
[11] = biological target: Chromo domain-containing protein 1 (Saccharomyces cerevisiae (strain ATCC 204508 / S288c) (Baker's yeast)) (UniProt P32657); assay: ScCHD-1 Enzyme Inhibition Assay; format: functional; conditions: 30 µM; note: in the data most compounds retested in dose-response had high values
Chromo domain-containing protein 1 (Saccharomyces cerevisiae (strain ATCC 204508 / S288c) (Baker's yeast)), sequence (P32657 whole entry, the tested form may be a part): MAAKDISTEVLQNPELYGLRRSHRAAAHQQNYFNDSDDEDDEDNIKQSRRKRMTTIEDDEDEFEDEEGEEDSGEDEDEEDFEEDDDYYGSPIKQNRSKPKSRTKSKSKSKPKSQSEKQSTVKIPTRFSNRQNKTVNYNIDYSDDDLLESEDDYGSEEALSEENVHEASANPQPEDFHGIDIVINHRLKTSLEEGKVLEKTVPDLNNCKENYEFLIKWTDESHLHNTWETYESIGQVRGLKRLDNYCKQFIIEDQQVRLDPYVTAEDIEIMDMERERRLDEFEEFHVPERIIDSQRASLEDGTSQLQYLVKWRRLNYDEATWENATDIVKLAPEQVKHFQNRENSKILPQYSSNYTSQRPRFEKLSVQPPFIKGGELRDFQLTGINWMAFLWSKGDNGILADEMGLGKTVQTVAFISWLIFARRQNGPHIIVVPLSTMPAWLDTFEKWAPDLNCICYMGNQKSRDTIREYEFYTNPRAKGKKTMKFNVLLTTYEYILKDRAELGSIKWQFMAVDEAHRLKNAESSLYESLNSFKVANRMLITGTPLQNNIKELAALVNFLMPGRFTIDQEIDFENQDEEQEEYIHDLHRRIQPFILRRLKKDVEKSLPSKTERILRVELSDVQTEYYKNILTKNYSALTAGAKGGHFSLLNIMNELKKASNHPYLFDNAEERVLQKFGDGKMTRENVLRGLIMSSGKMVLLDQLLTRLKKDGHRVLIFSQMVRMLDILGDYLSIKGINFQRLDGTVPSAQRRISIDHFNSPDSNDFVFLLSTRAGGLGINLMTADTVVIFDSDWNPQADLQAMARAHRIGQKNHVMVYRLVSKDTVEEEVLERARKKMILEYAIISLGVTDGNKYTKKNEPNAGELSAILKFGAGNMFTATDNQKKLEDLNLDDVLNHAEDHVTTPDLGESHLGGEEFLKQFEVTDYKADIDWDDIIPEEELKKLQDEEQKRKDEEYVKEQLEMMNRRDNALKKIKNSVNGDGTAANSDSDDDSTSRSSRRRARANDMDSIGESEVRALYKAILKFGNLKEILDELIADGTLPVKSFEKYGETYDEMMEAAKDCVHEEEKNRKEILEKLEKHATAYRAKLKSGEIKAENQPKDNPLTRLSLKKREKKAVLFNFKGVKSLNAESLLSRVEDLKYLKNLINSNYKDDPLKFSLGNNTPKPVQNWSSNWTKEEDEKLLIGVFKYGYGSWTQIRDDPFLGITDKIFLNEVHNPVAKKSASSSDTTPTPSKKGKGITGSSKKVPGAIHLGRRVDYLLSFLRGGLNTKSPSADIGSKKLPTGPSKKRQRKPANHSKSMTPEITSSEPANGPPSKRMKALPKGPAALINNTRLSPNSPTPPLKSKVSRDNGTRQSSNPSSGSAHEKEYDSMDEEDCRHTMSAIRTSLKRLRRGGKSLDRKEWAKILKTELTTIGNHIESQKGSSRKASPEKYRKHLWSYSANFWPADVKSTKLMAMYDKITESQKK

Protein translocase subunit SecA (Escherichia coli (strain K12)), sequence (P10408 whole entry): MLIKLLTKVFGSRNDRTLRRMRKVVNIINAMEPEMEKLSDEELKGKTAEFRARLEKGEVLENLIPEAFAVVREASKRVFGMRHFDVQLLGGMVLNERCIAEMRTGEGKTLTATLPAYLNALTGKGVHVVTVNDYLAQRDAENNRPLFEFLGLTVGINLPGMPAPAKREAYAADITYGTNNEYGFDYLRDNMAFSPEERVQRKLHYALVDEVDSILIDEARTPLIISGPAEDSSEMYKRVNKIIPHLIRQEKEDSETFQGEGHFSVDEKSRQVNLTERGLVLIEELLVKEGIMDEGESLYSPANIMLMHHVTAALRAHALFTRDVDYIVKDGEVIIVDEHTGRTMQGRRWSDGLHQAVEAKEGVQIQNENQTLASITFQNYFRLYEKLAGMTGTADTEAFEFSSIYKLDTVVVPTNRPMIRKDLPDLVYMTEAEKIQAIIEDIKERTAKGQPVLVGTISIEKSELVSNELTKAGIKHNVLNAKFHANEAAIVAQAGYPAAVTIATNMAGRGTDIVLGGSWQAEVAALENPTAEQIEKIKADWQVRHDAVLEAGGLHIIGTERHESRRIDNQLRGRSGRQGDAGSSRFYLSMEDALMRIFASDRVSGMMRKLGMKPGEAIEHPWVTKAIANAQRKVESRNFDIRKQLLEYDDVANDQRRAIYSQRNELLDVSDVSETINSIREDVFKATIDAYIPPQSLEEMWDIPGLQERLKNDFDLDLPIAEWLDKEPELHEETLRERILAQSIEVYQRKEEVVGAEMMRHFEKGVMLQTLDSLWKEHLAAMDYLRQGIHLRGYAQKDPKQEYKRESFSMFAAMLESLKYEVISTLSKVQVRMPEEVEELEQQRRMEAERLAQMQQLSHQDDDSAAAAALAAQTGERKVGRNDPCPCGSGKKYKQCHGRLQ
Sialic acid-binding Ig-like lectin 9 (Homo sapiens), sequence (Q9Y336 whole entry): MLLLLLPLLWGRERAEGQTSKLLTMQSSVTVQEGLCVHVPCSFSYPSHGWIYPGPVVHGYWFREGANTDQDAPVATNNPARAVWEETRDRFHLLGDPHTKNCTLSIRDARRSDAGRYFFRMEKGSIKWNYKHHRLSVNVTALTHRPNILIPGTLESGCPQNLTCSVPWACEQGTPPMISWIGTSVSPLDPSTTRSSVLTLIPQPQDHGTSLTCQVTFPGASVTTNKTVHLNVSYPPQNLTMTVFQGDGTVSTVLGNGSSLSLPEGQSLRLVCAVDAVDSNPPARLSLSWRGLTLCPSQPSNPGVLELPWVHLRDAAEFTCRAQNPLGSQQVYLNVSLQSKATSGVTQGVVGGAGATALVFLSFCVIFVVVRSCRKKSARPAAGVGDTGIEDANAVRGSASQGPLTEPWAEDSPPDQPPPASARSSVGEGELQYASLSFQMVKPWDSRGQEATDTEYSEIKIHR

Cc1cc(-c2cnc(NC3CC3)nc2-c2ccc(C)o2)on1
Percent Effect [1]: -1.85% | Percent Effect [2]: 13.3% | Percent Effect [3]: 55.8% | Percent Effect [4]: 7.93% | Percent Effect [5]: 3.54% | Percent Effect [6]: -0.233% | Percent Effect [7]: 2.56% | Percent Effect [8]: 20.4% | Percent Effect [9]: 2.13% | Percent Effect [10]: 14.1% | Percent Effect [11]: -7.02%

CS(=O)(=O)NCCCN1CCCCC1c1cc2ccccc2[nH]1 (stereo not given)
Percent Effect [1]: -6.23% | Percent Effect [2]: 15.2% | Percent Effect [3]: -13% | Percent Effect [4]: 11.7% | Percent Effect [5]: 8.03% | Percent Effect [6]: -7.22% | Percent Effect [7]: 5.65% | Percent Effect [8]: -8.5% | Percent Effect [9]: 1.48% | Percent Effect [10]: 16.5% | Percent Effect [11]: -7.23%

O=C(c1cnco1)N1C[C@@H]2CC[C@H](Oc3cccc(F)c3)[C@@H]2C1
Percent Effect [1]: -9.68% | Percent Effect [2]: 12.2% | Percent Effect [3]: 2.91% | Percent Effect [4]: 6.76% | Percent Effect [5]: 0.988% | Percent Effect [6]: -4.41% | Percent Effect [7]: 10.9% | Percent Effect [8]: 9.56% | Percent Effect [9]: 3.23% | Percent Effect [10]: 11.7% | Percent Effect [11]: -8.63%

Cc1cn2c(n1)CCC(NC(=O)c1ccc(CS(C)(=O)=O)cc1)C2 (stereo not given)
Percent Effect [1]: -7.39% | Percent Effect [2]: 13.2% | Percent Effect [3]: -4.52% | Percent Effect [4]: 4.15% | Percent Effect [5]: 7.71% | Percent Effect [6]: -3.06% | Percent Effect [7]: 4.68% | Percent Effect [8]: -9.1% | Percent Effect [9]: 5.39% | Percent Effect [10]: 12.2% | Percent Effect [11]: -9.28%

c1cnn(Cc2nnc(C3CCN(C4CCOCC4)CC3)n2C2CC2)c1
Percent Effect [1]: -7.04% | Percent Effect [2]: 13.3% | Percent Effect [3]: -7% | Percent Effect [4]: 24.9% | Percent Effect [5]: 3.99% | Percent Effect [6]: 5.73% | Percent Effect [7]: 16.2% | Percent Effect [8]: 12.2% | Percent Effect [9]: 7.1% | Percent Effect [10]: 16.1% | Percent Effect [11]: 103%

— ChEMBL document CHEMBL3988442, “University of Dundee, Small-Polar-MMV Screening Library” (2021)
